# Bioassay records (PubChem)
# This is a sample that favours compounds with a hit; in the whole collection about 0.93% have one here.
# CtBP-E1A inh = qHTS Assay for Inhibitors of the CtBP/E1A Interaction. activity change, % (concentration not given with the values). AlphaScreen GST-E1A/His-CtBP binding, 1536-well; active compounds read low. CtBP / adenovirus E1A interaction (AlphaScreen). actives 0.49% (n = 340,000); note: % is set by controls: 0 for no effect and ±100 for the full control effect
#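 Homogeneous bead-based format: GST-tagged E1A captured on glutathione donor beads, His-tagged CtBP on nickel acceptor beads; compounds precede bead addition by 2 h at 37 °C.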
# MBNL1-CUG inh = qHTS Assay for Inhibitors of MBNL1-poly(CUG) RNA binding. actives 0.036% (n = 280,000). Muscleblind-like protein 1 (Homo sapiens), Q9NR56. TR-FRET MBNL1-His/biotin-(CUG)12 binding, 665/545 ratio. Potency, µM (highest dose often 57.5 µM), without a hit: at the top dose activity change, negative = inhibition, hits mostly inhibitors; active = well fitted inhibition curve with a large enough effect in the signal ratio, with a control signal flat, not every such curve was filed as active; inconclusive = small, poorly fitted or top-dose-only effect, or effect the other way, or a change in a side signal; inactive = no such curve, though single readings can be large or run the other way; the % refers to the signal ratio; note: potency is the fitted concentration of half-maximal effect; % is set by controls: 0 for no effect and ±100 for the full control effect
#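 Inhibition of protein-RNA binding appears as loss of TR-FRET between terbium anti-His antibody on MBNL1-His and streptavidin-XL665 on biotin-(CUG)12. Activity is normalized to buffer-only and uninhibited-complex controls.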
# PKM2 act = qHTS Assay for Activators of Human Muscle isoform 2 Pyruvate Kinase | Pyruvate kinase PKM (Homo sapiens), P14618 | purified PKM2, Kinase-Glo ATP luminescence, activation; response scale: 0% is enzyme alone, no compound | Potency, µM (highest dose often 57.5 µM), for inactives: top-dose activation, actives largely listed as activators | actives 0.34% (n = 260,000) | AID 1631, 2009; active = well fitted curve in the direction sought with a large enough effect; inconclusive = small, poorly fitted or top-dose-only effect, or another doubt; inactive = no such curve, though single readings can be large; an effect the other way counts as inactive or inconclusive; note: potency is the fitted concentration of half-maximal effect; % is set by controls: 0 for no effect and ±100 for the full control effect; nearly all actives have a fitted effect of over 55% in size
# Target sequence (P14618 whole entry, looked up, canonical isoform): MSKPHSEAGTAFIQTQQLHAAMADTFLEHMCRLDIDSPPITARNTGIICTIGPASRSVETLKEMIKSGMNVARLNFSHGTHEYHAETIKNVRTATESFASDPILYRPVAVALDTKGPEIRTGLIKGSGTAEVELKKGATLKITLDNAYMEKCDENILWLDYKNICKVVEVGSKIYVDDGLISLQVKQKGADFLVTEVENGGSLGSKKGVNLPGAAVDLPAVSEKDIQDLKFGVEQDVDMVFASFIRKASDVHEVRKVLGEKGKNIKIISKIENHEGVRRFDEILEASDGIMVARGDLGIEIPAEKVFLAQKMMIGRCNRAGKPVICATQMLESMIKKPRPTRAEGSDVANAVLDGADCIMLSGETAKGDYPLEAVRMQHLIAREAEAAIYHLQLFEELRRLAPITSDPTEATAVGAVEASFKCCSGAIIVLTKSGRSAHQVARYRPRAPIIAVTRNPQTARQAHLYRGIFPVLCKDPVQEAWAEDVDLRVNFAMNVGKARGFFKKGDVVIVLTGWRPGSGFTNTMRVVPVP
#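 hPK-M2, >95% pure; 0.1 mM ADP / 0.5 mM PEP final; imidazole pH7.2 buffer w/ 7 mM MgCl2, 50 mM KCl; 1 h RT; Kinase-Glo lum. Intermediate enzyme activity for dual inhibitor/activator qHTS.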
# Six1-Eya2 blk = qHTS Assay for Inhibitors of the Six1/Eya2 Interaction. AlphaScreen GST-Six1/His-Eya2 binding, biochemical; active compounds read low. actives 0.56% (n = 360,000). activity change, % (no concentration beside the values). Homeobox protein SIX1 (Homo sapiens) + Protein phosphatase EYA2 (Homo sapiens), …; note: % is set by controls: 0 for no effect and ±100 for the full control effect
#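 Six1/Eya2 binding was read as AlphaScreen signal after compounds were pinned into GST-Six1 plus His-tagged Eya2 (5X stock 250/500 nM) in pH 8.0 Tris/NaCl/TCEP buffer, beads added, then incubated 1 h, 37 C, dark.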
# HeLa viability = Secondary assay for Activators of Human Pyruvate Kinase M2 isoform - Cell Titer Glo cytotoxicity assay; shares compounds with PKM2 act; HeLa viability, CellTiter-Glo ATP luminescence, 24 h; activity change, negative = cytotoxicity, % at 57.5 µM; 230 tested, under 10 active; AID 1898, 2009; active = well fitted curve in the direction sought with a large enough effect; inconclusive = small, poorly fitted or top-dose-only effect, or another doubt; inactive = no such curve, though single readings can be large; an effect the other way counts as inactive or inconclusive; note: % of control where 0% means no effect
# Numbers without * were called inactive; ? = inconclusive; . = no result given; [ ] = dose if it differs, or a comment. Cut-off read from the data, not from the text of the source, unless noted: active = activity change below about -65%; inconclusive = mostly about -30% to -63%; inactive = weaker than that.
SMILES,CtBP-E1A inh,MBNL1-CUG inh,PKM2 act,Six1-Eya2 blk,HeLa viability
Cn1c(CSCc2ccccc2Cl)n[nH]c1=S,.,-8.4%,17.9%,2.7,.
COc1ccc(S(=O)(=O)n2nc(OC(=O)c3c(-c4ccccc4Cl)noc3C)cc2N)cc1,?,-0.9%,-3.7%,-72.4*,.
COc1ccc(S(=O)(=O)Nc2cc(Sc3ncn[nH]3)c(O)c3ccccc23)cc1,7.5,?,-31.8%,-12.6,.
Cc1cc(NS(=O)(=O)c2ccccc2)cc(Cl)c1O,-12.3,0.7%,15.8µM*,7.7,.
c1ccc(-c2nn3c(Cn4cnc5ccccc54)nnc3s2)cc1,-2.7,-2.6%,3.16µM*,1.3,2.1
Cc1cccc(CN2CCN(c3nc4nonc4nc3NC3CC3)CC2=O)c1,-0.7,18.9%,3.55µM*,1.7,-4.4
COCCCNC(=S)NNC(=O)c1ccc(C(C)(C)C)cc1,.,.,0.5%,2.6,.
Cc1cccc(-c2cnc(C(O)c3ccc(F)c(C)c3)[nH]2)c1 (configuration not stated),0.0,.,.,8.5,.
O=[N+]([O-])c1ccc(C=Nc2cccc3ccccc23)s1,-69.6*,27.8%,-12.7%,?,.
Nc1nc2ccc(S(=O)(=O)c3ccc4nc(N)sc4c3)cc2s1,?,8.6%,14.1µM*,?,0.0
Cc1nnc(N/N=C/c2ccccc2F)n1N,-22.4,6.3%,.,-7.0,.
Cc1cc(C(=O)N/N=C/c2ccc([N+](=O)[O-])s2)n[nH]1,?,.,3.0%,-8.7,.
CN1C(=O)[C@H]2[C@@H](c3ccc(C(F)(F)F)cc3)N[C@]3(CCCN(Cc4ccc(C(F)(F)F)cc4)C3=O)[C@H]2C1=O,-11.5,.,.,-7.3,.
COc1cc2c(C(=O)NCc3ccc(C)o3)cn(CC(C)C)c(=O)c2cc1OC,-8.8,-7.3%,14.1µM*,-0.9,1.9
Cc1ccc(NS(=O)(=O)c2cc3c4c(cccc4c2)C(=O)NC3=O)cc1C,-14.9,?,3.98µM*,-15.0,?
NC(c1csc(Nc2cc(NCc3ccco3)ncn2)n1)c1ccccc1Cl (configuration not stated),-80.2*,.,.,?,.
CCOc1cc(/C=C2/SC(=O)N(CC(=O)N3CCc4ccccc4C3)C2=O)ccc1OCC(=O)O,-12.4,?,?,3.8,.
CCCCC(=O)NC(c1cccs1)c1cc(Cl)c2cccnc2c1O (configuration not stated),.,22.6%,0.5%,?,.
O=c1[nH]c(=O)c2nc(-c3ccc(Cl)cc3)cnc2[nH]1,0.0,?,1.4%,-11.4,.
COc1ccc2c3c(c(=O)oc2c1)C1O[C@](CCCCN2C(=O)c4ccccc4C2=O)(Cc2cc(OC)c(OC)cc21)O3,.,-4.4%[11.5 µM],2.8%[11.5 µM],.,.
Cc1ccc(C(O)c2ncc(-c3ccccc3Cl)[nH]2)cc1F (configuration not stated),-14.3,.,.,-6.7,.
Fc1ccccc1Cn1nnc2c(-n3ccnc3)ncnc21,2.0,-7.6%,1.12µM*,-0.5,-0.3
COc1cc(/C=C2/C(=O)CNC2=O)ccc1O,1.4,4.8%,5.5%,0.5,.
CCC(CC)C(=O)N(C)c1c(C)nc2c(OCC3CCCCC3)cccn12,2.3,.,.,0.1,.
CC(C)NC(=O)[C@@H]1C[C@H]1[C@@H](NC(=O)OCc1ccccc1)c1ccccc1,.,.,-0.7%,.,.
CCOc1cc(-c2noc(CCC(=O)Nc3cccnc3)n2)ccc1OC,-1.1,-8.0%,1.41µM*,-2.0,-4.5
C[C@@H](C(=O)NCc1ccc(C(F)(F)F)nc1)[C@H]1C[C@]1(C)[C@H](NC(=O)OCc1ccccc1)c1ccccc1,.,.,-14.1%,.,.
Cc1ccc(-n2cc(S(=O)(=O)c3ccc(C)cc3)[nH]c2=O)cc1,-5.2,-3.0%,7.08µM*,-8.1,3.6
COc1ccccc1CNc1ncnc2c1nnn2Cc1ccccc1,1.7,-12.3%,20µM*,-3.4,.
O=[N+]([O-])c1cc(CN2CCN(c3ccccc3)CC2)c(O)c2ncccc12,-94.6*,14.5%,2.5%,-90.8*,.
